High-throughput results (PubChem)
TRAIL sens C8 = viability loss with TRAIL in NB7+C8 cells, primary screen, TRAIL sensitizer project, cell-based, ATPlite luminescence | inhibition (viability loss, TRAIL sensitization), % at 10 µM | hit rate 1% among 360,000;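 active = compounds causing at least 50% loss of cell viability in the single-dose screen, relative to plate controls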
PPC-1+TRAIL kill = compounds killing PPC-1 cancer cells with TRAIL present, primary screen, TRAIL potentiator project, ATPLite luminescence, uHTS | cell killing (% activity), % at 4 µM or 5 µM | AID 1443, 2008 | PPC-1 cells + TRAIL, ATPLite viability luminescence | hit rate 0.41% among 220,000;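 active = cell killing above 50% in the first pass at 4 µM, then a duplicate retest at 5 µM averaging 50% or more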
Platelet DG rel = inhibitors of platelet dense granule secretion, primary screen, cell-based, MLPCN, human platelets. AID 1663, 2009. hit rate 0.22% among 300,000. human platelet-rich plasma, SFLLRN dense granule ATP release, luminescence. inhibition, %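 (compounds screened at 7.5 µM in platelet-rich plasma)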;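 active = mean replicate score, as percent of positive control, at or above 50; inconclusive = mean below 50 but at least one replicate at or above 50; inactive = mean and every replicate below 50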
STAT3 blocker = IL-6 driven STAT3 reporter inhibitors, primary screen, U3A cells, luciferase, luminescence, MLSCN library. IL-6 STAT3-luciferase reporter; host cell line lacks STAT1. inhibition, % at 5.5 µM. hit rate 0.89% among 190,000;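 active = inhibition above the mean inhibition across all screened compounds plus 3 SD, cut at about 44% in these data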
STAT1 inh = STAT1 signaling inhibitors, primary screen, cell-based, HTS, luciferase reporter. NIH 3T3 STAT1-luciferase reporter, IFN-gamma, luminescence. inhibition, % at 5.5 µM. hit rate 0.35% among 200,000. AID 920, 2007;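 active = inhibition above a set limit, the mean inhibition across all tested compounds plus 3 SD, cut at about 34% in these data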
Of the large screens only hits and unclear results are named; the others gave an inactive call. In the library only some 1.6% were active in any assay of this set; here they are far more common.

COc1cccc(-c2oc3c(c2-c2ccc(OC)nc2)C(O)CCC3)c1 (centres undefined)	none (no result: PPC-1+TRAIL kill, Platelet DG rel, STAT3 blocker, STAT1 inh)
CCN1CCN(c2ccc(S(=O)(=O)N3CCCCC3)cc2NC(=O)/C=C/c2ccc(OC(F)F)cc2)CC1	TRAIL sens C8 56 (no result: PPC-1+TRAIL kill, STAT3 blocker, STAT1 inh)
O=C(c1ccco1)N1CCC(c2nc3c(nnn3Cc3ccccc3Cl)c(=O)[nH]2)CC1	none (no result: PPC-1+TRAIL kill, STAT3 blocker, STAT1 inh)
O=C(O)c1ccccc1NC(=O)C1CCN(S(=O)(=O)c2cccc3nsnc23)CC1	none (no result: PPC-1+TRAIL kill, STAT3 blocker, STAT1 inh)
COc1cc(/C=N/n2cnnc2)ccc1OCc1ccc(C)cc1	Platelet DG rel 62
O=C1CCC(c2ccc(-n3ccnc3)cc2)=NN1	Platelet DG rel 82 (no result: PPC-1+TRAIL kill, STAT3 blocker, STAT1 inh)
COc1ccc2c(c1)oc(=O)c1ccccc12	none
Fc1cccc(Cl)c1/C=C/c1cnc2ccccc2n1	none (no result: PPC-1+TRAIL kill, STAT3 blocker, STAT1 inh)
c1ccc(-c2ncc3c(ccc4ccccc43)n2)cc1	TRAIL sens C8 84, PPC-1+TRAIL kill 78
Cc1ccc(-c2cc(C(=O)N/N=C/c3cccnc3)c3ccccc3n2)cc1C	TRAIL sens C8 61 (no result: PPC-1+TRAIL kill, STAT3 blocker, STAT1 inh)
COc1ccc(C2=CC(=O)N(Nc3ccccc3)C2=O)cc1	none
CSc1ccc(C2NC(=O)c3ccccc3N2)cc1 (centres undefined)	TRAIL sens C8 51 (no result: PPC-1+TRAIL kill, STAT3 blocker, STAT1 inh)
Cc1ccc(Nc2nnc(SCC(=O)NCCN3C(=O)CSC3=O)s2)cc1C	TRAIL sens C8 53
CC(=O)Oc1ccc(C(=O)Nc2ccc3c(c2)OCCO3)cc1	none (no result: PPC-1+TRAIL kill, STAT3 blocker, STAT1 inh)
C[C@@H]1O[C@H](C2CCCC2)Cc2[nH]c(=S)[nH]c(=O)c21	none (no result: PPC-1+TRAIL kill, Platelet DG rel, STAT3 blocker, STAT1 inh)
CCCc1ccc(-c2ccc(F)c(N)c2)nc1	TRAIL sens C8 69, Platelet DG rel inconclusive, STAT3 blocker 97, STAT1 inh 37
O=C(NCc1cccnc1)c1cc(C2CCCCN2C(=O)CCCc2ccccc2)on1 (centres undefined)	none (no result: PPC-1+TRAIL kill, Platelet DG rel, STAT3 blocker, STAT1 inh)
Fc1ccc2[nH]c3c(N4CCN(C5CCCCC5)CC4)ncnc3c2c1	none (no result: TRAIL sens C8)
COc1ccccc1C(=O)Nc1ccc2c(c1)CCCN2C(=O)c1ccccc1	Platelet DG rel 54 (no result: PPC-1+TRAIL kill, STAT3 blocker, STAT1 inh)
COc1ccc(/C=N/Nc2cc(C)nc3ccc(Br)cc23)cc1	TRAIL sens C8 49 (no result: PPC-1+TRAIL kill, STAT3 blocker, STAT1 inh)
COc1ccc2c(c1)[nH]c1c(N3CCN(Cc4ccc5c(c4)OCO5)CC3)ncnc12	STAT3 blocker 77
C=C1CCc2c([nH]c3ccc(OCC(C)C)cc23)C1=O	TRAIL sens C8 89 (no result: PPC-1+TRAIL kill, STAT3 blocker, STAT1 inh)
CCN(CC)C(=O)C1=C(C)N(Cc2ccccc2)C(=O)C(CC(=O)NC2CC2)C1 (centres undefined)	none (no result: PPC-1+TRAIL kill, Platelet DG rel, STAT3 blocker, STAT1 inh)
FC(F)(F)c1cccc(Nc2cc(-c3ccccc3)nc3ncnn23)c1	none (no result: STAT3 blocker, STAT1 inh)
CCOC(=O)N1CCN(C(=O)CCCn2c(=S)[nH]c3ccccc3c2=O)CC1	none
CCOC(=O)Cn1c(=NC(=O)CSC(C)=O)sc2ccccc21	Platelet DG rel 87
Cc1ccc(NC2=C/C(=N/S(=O)(=O)c3cccs3)c3ccccc3C2=O)cc1C	none
Cc1cc(/C=C2/SC(=O)N(CC(=O)N3CCOCC3)C2=O)c(C)n1-c1ccccc1F	PPC-1+TRAIL kill 53
CCOc1ccc(-c2cc(C(=O)N/N=C(\C)c3cccnc3)c3ccccc3n2)cc1	TRAIL sens C8 68 (no result: PPC-1+TRAIL kill, STAT3 blocker, STAT1 inh)
COCC(C)n1c(C)cc(C(=O)COC(=O)c2n[nH]c3ccccc23)c1C (centres undefined)	TRAIL sens C8 58
Fc1ccc(NC(=S)NNc2ncc(C(F)(F)F)cc2Cl)c(F)c1	STAT3 blocker 62, STAT1 inh 59
CCCCn1nnnc1C(c1cc2ccccc2o1)N1CCN(C(=O)OCC)CC1 (centres undefined)	none (no result: PPC-1+TRAIL kill, Platelet DG rel, STAT3 blocker, STAT1 inh)
CCNC(=O)C1(C)CCCN(C(=O)c2cc3ccccc3s2)C1 (centres undefined)	none (no result: PPC-1+TRAIL kill, Platelet DG rel, STAT3 blocker, STAT1 inh)
Cc1ccc(-c2cc(C(=O)n3cnc4ccccc43)c3ccccc3n2)cc1C	TRAIL sens C8 67
Cc1ccc2nc(Cl)c3nnnn3c2c1	TRAIL sens C8 62
Cc1cccc(C)c1Nc1nc2ccccc2o1	none
Cc1cc(C)c(C)c(S(=O)(=O)N2CCN(CC(=O)c3c(N)n(Cc4ccccc4)c(=O)n(C)c3=O)CC2)c1C	TRAIL sens C8 61
Cc1cn([C@H]2C[C@H](O)[C@@H](CNCc3ccc(CN(C)S(C)(=O)=O)o3)O2)c(=O)[nH]c1=O	none (no result: PPC-1+TRAIL kill, Platelet DG rel, STAT3 blocker, STAT1 inh)
CN(C(=O)c1cccc(NC(=O)Cc2ccc(NC(=O)C3CCCN(C(=O)C4CCC4)C3)cc2)c1)C1CCCCC1 (centres undefined)	none (no result: PPC-1+TRAIL kill, Platelet DG rel, STAT3 blocker, STAT1 inh)
O=C1C(=Cc2ccccn2)CCc2ccccc21	none (no result: PPC-1+TRAIL kill, Platelet DG rel, STAT3 blocker, STAT1 inh)
CCOc1cc(C=NNC(=O)N(c2ccccc2)c2ccccc2)ccc1O	TRAIL sens C8 63 (no result: PPC-1+TRAIL kill, Platelet DG rel, STAT3 blocker, STAT1 inh)
